Our source for the Potency, max response and outcome values is PubChem BioAssay (NCATS).

Inconclusive results are not listed. Values without a mark were called inactive. The source made the active and inactive calls. Calls follow the shape of the dose curve; as a rule, active = well fitted inhibition curve with a large enough effect; inconclusive = small, poorly fitted or top-dose-only effect; inactive = flat fitted curve, though single readings scatter.

Test [1] relates to W2. Put plainly: qHTS profiling for inhibitors of Plasmodium falciparum proliferation (AID 504749). Also: potency is read from the fitted curve at half-maximal effect. As to conditions: P. falciparum in erythrocytes, SYBR Green DNA, 72 h; series mostly up to 28.7 µM. An outline of the steps: (§1)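 Parasite proliferation within erythrocytes, 72 h exposure. Endpoint: SYBR Green I fluorescence after overnight lysis at room temperature. Controls: 0.29 uM artemisinin, DMSO.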

Test [2] concerns CRL-7250. Put plainly: Cytotoxic Profiling of Annotated Libraries Using Quantitative High-Throughput Screening (AID 1296008). As to max response: % is scaled to controls: 0 for no effect and ±100 for the full control effect. As to conditions: Five cell lines viability, CellTiter-Glo ATP luminescence, 48-72 h; stronger effect = lower value. The method, boiled down: (§2)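 Compounds were pin-transferred onto cells and incubated 48 or 72 hr at 37 degree Celsius, 95% humidity. CellTiter-Glo was added, plates sat 10 min at room temperature, then ATP-coupled luminescence was imaged as the viability read-out.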

Test [3] has as its system HEK293. Described as above. The conditions noted are these: Five cell lines viability, CellTiter-Glo ATP luminescence, 48-72 h; stronger effect = lower value. The method, boiled down: as §2
Test [4] concerns HaCat. The description is as above. The conditions noted are these: Five cell lines viability, CellTiter-Glo ATP luminescence, 48-72 h; stronger effect = lower value. An outline of the steps: as §2
For orientation: In ATP-based viability assays light output follows the ATP content of the culture.

Test [5] has as its system KB-3-1. The description is as above. As to conditions: Five cell lines viability, CellTiter-Glo ATP luminescence, 48-72 h, stronger effect = lower value. The method, boiled down:
as §2

For test [6], the system named is NIH3T3. The test is described as above. As to conditions: Five cell lines viability, CellTiter-Glo ATP luminescence, 48-72 h; stronger effect = lower value. The method, boiled down:
as §2

For test [7], the system named is HACAT. The test is described as follows: qHTS assay to identify novel small-molecules to repurpose for Merkel cell carcinoma treatment (AID 1296009). The conditions noted are these: MCC and control cell lines, CellTiter-Glo viability, 72 h; at 44.8 µM (top of the series) unless noted. The method, boiled down: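 qHTS format: cells treated with library compounds in DMSO across 8 (NPC) or 11 (MIPE) concentrations. Readout after 72 hr at 37 degree celsius was CellTiter-Glo luminescence.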
For orientation: qHTS replaces the single test concentration by a dilution series.

In test [8] the test system is TAB109. Put plainly: qHTS profiling for inhibitors of Plasmodium falciparum proliferation (AID 504749). Also: potency is read from the fitted curve at half-maximal effect. As to conditions: P. falciparum in erythrocytes, SYBR Green DNA, 72 h; series mostly up to 28.7 µM. An outline of the steps: as §1
For test [9], the system named is TAB113. The test is described as above. As to conditions: P. falciparum in erythrocytes, SYBR Green DNA, 72 h; series mostly up to 28.7 µM. An outline of the steps:
as §1

In test [10] the test system is TAB165. The test is described as above. The conditions noted are these: P. falciparum in erythrocytes, SYBR Green DNA, 72 h; series mostly up to 28.7 µM. The method, boiled down:
as §1
Also: nearly all actives have a fitted effect of over 60% in size.

Take `Cc1cc(O)cc(C)c1Cl`: the Potency in test [1] was 7.57 µM (active). Moreover, the max response in test [2] is -1.3%; in [5] it was 4.13%; in test [6], 1.17%. Besides, the compound was called inactive in test [3], in [4] and in test [7].
Regarding `COC(=O)c1ccccc1C(=O)c1ccc(OCCN2CCCCC2)cc1`, the Potency result in test [8], in test [9] and in [10] was “inactive” each time. The max response in [2] is -2.25%; in [4], -0.875%; in test [5], -16%; in [6] it was -3.51%. The outcome in [3] was inactive.
`Nc1c2c(nc3c1CCC3)CCCC2`: in test [10], the Potency was 11.2 µM (active). Further, the compound was called inactive in test [2], in test [4] and in test [7]. Besides, the max response was -2.02% in test [3], -0.45% in test [5] and 0.339% in [6].
With `COc1cc(O)cc(O)c1`, the Potency entry in [8], in test [9] and in [10] was “inactive” each time. The outcome in [2] and in [3] was inactive. Besides, the values for the max response in test [4], in test [5] and in test [6] were -8.13%, -4.6% and -7.04%, respectively.
As to `Cc1cccc(C(=O)O)c1O`, the Potency result in [8], in [9], in test [10] and in [1] was “inactive” throughout. In addition, the max response was -0.667% in test [2], -2.23% in test [3] and 2.2% in test [5]. In addition, the call in test [4], in test [6] and in test [7] was inactive.
Turning to `CC[N+](C)(CC)CCOC(=O)C1c2ccccc2Oc2ccccc21`, the Potency result in test [8], in [9] and in [1] was “inactive” each time. Further, the result in test [2], in test [4] and in test [7] was inactive. The max response in test [3] was -9.27%; in test [5], 56.3%; in test [6], 2.85%.
In the case of `CC(=O)Nc1ccccc1`, the Potency entry in test [8], in [9], in [10] and in [1] was “inactive” throughout. Also, the max response is 2.87% in [2], -7.78% in [3] and 12.7% in test [5]. Moreover, the outcome in test [4], in [6] and in test [7] was inactive.
On to `O=C1CC[C@@H](C(=O)O)N1`, for which the Potency entry in test [8], in test [9] and in test [10] was “inactive” in each case. Besides, the max response in [2] is 1.58%; in [4] it was 4.13%; in test [5] it was 18.1%; in test [6], 0.792%. Further, the outcome in [3] was inactive.
`COc1cc(C(=O)NCCCCCC(=O)O)cc(OC)c1OC`: the Potency result in test [8], in [9] and in [10] was “inactive” throughout. For the same compound, the max response in test [2] is -1.11%; in test [4] it was 4.84%; in test [5], 1.07%; in test [6], 3.71%. Besides, the call in test [3] was inactive.
Regarding `Cc1cc(OI)c(C(C)C)cc1-c1cc(C(C)C)c(OI)cc1C`, the values for the Potency in [9] and in test [1] were 10 µM (active) and 6.01 µM (active), respectively. Besides, the result in test [2], in test [4] and in test [7] was inactive. For the same compound, the max response was 2.3% in test [3], 12.2% in [5] and -2.54% in test [6].
For the compound `O=C1c2ccccc2C(=O)C1c1ccc(Br)cc1`, the results for the Potency in test [9] and in test [1] were 8.91 µM (active) and 4.78 µM (active), respectively. The max response in [2] is -1.25%; in test [3] it was -0.633%; in [5], -16.6%; in test [6] it was -1.29%. The call in [4] and in [7] was inactive.
On to `C[C@@H]1CCC[C@H](C)N1`, for which the Potency entry in test [8], in test [10] and in test [1] was “inactive” each time. In addition, the max response is 0.393% in test [2], -9.02% in test [3], -5.17% in test [5] and 4.6% in test [6]. Also, the compound was classed as inactive in test [4] and in [7].
Take `NNc1nnc(NN)c2ccccc12`: the Potency entry in test [8], in [9] and in [10] was “inactive” each time. The max response in test [2] is 4.89%; in test [3] it was -11.7%; in test [4], 3.01%; in test [5], -5.02%. For the same compound, in test [6], the compound was called inactive.
As to `Cn1c([N+](=O)[O-])cnc1COC(N)=O`, the Potency entry in test [8], in test [9], in test [10] and in [1] was “inactive” in each case. Also, the max response in test [2] is -9.26%; in test [3] it was 2.06%; in test [4], -19.4%; in [5], -4.93%; in test [6] it was 2.03%.
Turning to `Nc1ccc(S(=O)(=O)c2ccc(N)cc2)cc1`, the Potency result in [8], in [9], in test [10] and in test [1] was “inactive” each time. The max response is 2.75% in test [2], 2.48% in test [4], -3.79% in test [5] and 3.17% in test [6]. Besides, the compound was classed as inactive in [3].
With `CCCCCCCCCCCCCCCCC(C(=O)O)C(O)(CC(=O)O)C(=O)O` (stereo not drawn), the Potency result in test [8], in test [9] and in test [10] was “inactive” throughout. Further, the compound was called inactive in test [2] and in test [3]. Moreover, the figures for the max response in [4], in [5] and in [6] were 2.76%, 6.88% and 0.574%, respectively.
As for `Cc1[nH]c(C)c(Cl)c(=O)c1Cl`, the Potency entry in [8] and in test [9] was “inactive” throughout. For the same compound, the outcome in test [2] was inactive. Moreover, the max response in test [3] is -10%; in test [4] it was -2.26%; in [5], -14.2%; in test [6] it was -10.7%.
With `Cc1cc(C)c(NC(=O)CN(CC(=O)O)CC(=O)O)c(C)c1Br`, the Potency entry in [1] was “inactive”. For the same compound, the max response in test [2] is -2.84%; in test [3] it was -7.54%; in [5], 14.1%; in [6], -1.07%. Besides, the result in [4] and in [7] was inactive.
Consider `CC(CN(C)C)C(C)(O)Cc1ccc(Cl)cc1` (stereo not drawn), for which the Potency in [1] is 2.39 µM (active). Moreover, the compound was classed as inactive in test [2], in test [4], in test [6] and in test [7]. Besides, the max response in [3] was 3.34%; in test [5] it was 6.05%.
On to `Cn1c(=O)c2c(ncn2CCO)n(C)c1=O`, for which the Potency entry in test [8], in test [9], in test [10] and in test [1] was “inactive” each time. Besides, the max response in test [2] was -4.29%; in test [3], -4.8%; in test [5], -5.28%; in [6] it was -3.21%. Moreover, the result in test [4] and in test [7] was inactive.
`O=C(c1ccccc1)C(O)c1ccccc1` (stereo not drawn): the Potency entry in [8], in [9] and in [10] was “inactive” throughout. Besides, the max response in test [2] is -6.36%; in test [3], -4.36%; in test [4], -0.758%; in test [5] it was -15.7%. In addition, the result in [6] was inactive.
